# Source: PubChem BioAssay
# Unmarked numbers belong to inactive results. Calls of active or inactive are those of the source.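 The calls were made as follows, unless noted: active = inhibition above 50%; inactive = the rest.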
# Test: antimalarial activity against Dd2 strain (AID 2302;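 active = growth inhibition above 50% at the single 2 µM test dose, taken to imply half-maximal potency below 2 µM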;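 also: 0% = DMSO untreated growth and 100% = chloroquine plus artemisinin killed control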)
# Details: P. falciparum Dd2 in RBCs, LDH growth readout, 72 h; at 2 µM; hits give high values
row,Compound,growth inhibition
1,Cc1cc(NC(=O)c2ccco2)ccc1OC1CCN(Cc2ccc(F)cc2)C1 (stereo not given),92% (active)
2,Cn1cncc1CNCc1ccc(-c2cccc(-c3nc4ccccc4[nH]3)c2)cc1,92% (active)
3,COc1cc(C(=O)N2CCOC(CCN3CCc4c(c5ccccc5n4C)C3)(c3ccc(Cl)c(Cl)c3)C2)cc(OC)c1OC (stereo not given),68% (active)
4,CC(C)C[C@H](NC(=O)c1cc2ccccc2s1)C(=O)N[C@H]1CCN(Cc2ccc(I)c(OCCN3CCCC3)c2)C1,88% (active)
5,O=C(Nc1cc(F)cc(F)c1)N1CCOC(CCN2CCC(c3ccccc3)CC2)(c2ccc(Cl)c(Cl)c2)C1 (stereo not given),69% (active)
6,COc1ccc(-c2nc3cccnc3n2CC(=O)Nc2cc(Cl)c(Cl)cc2Cl)c(OC)c1,17%
7,CCCCn1c(C(C)Oc2ccc(Cl)cc2Cl)nc2cc(S(N)(=O)=O)ccc21 (stereo not given),45%
8,CC(C)N1CCN(c2ccc(OCCCN3CCN(c4cccc(Cl)c4Cl)CC3)c(C(F)(F)F)c2)CC1,37%
9,COc1ccc(OC)c(Cc2cnc3nc(N)[nH]c(=O)c3c2C)c1,4%
10,CCCCCCNC(=O)C1Cc2c([nH]c3ccc(C)cc23)C2(CCN(CCc3ccccc3)CC2)N1 (stereo not given),24%
11,COc1cccc(NC(=O)NC2CCN(c3ccnc(Nc4cc(OC)c(OC)c(OC)c4)n3)C2)c1 (stereo not given),57% (active)
12,Fc1ccc2nc(-c3ccc(-c4ccc(CNCCc5ccncc5)cc4)s3)[nH]c2c1,100% (active)
13,CC(C)C[C@@H](NC(=O)OC(C)(C)C)C(=O)Nc1ccc(Cc2ccc(NC(=O)[C@@H](CC(C)C)NC(=O)OC(C)(C)C)cc2)cc1,96% (active)
14,COc1ccc(CNCCc2cccs2)cc1-c1ccc(S(=O)(=O)NCCN2CCCC2)s1,21%
15,O=c1c(NCCCN(Cc2ccc(F)cc2)c2ccccn2)c(NCc2cccnc2)c1=O,92% (active)
16,CC(C)CNCc1ccc(-c2ccc(CN(CCCN3CCN(C)CC3)C(=O)CCC3CCCC3)cc2)cc1,87% (active)
17,CC(=O)C1=NN(c2ccc(C)cc2)C(c2cccs2)N1c1ccccc1 (stereo not given),64% (active)
18,CCn1cc(-c2cc(C(=O)Nc3ccc(OC)cc3C)c3ccccc3n2)c(C)n1,100% (active)
19,O=C(c1ccc(-c2ccc(-c3nc4ccc(C(F)(F)F)cc4[nH]3)s2)cc1)N1CCCCC1CN1CCC(O)C1 (stereo not given),80% (active)
20,O=C(NCC1CCN(CCN2CCc3ccc4c(c3C2)OCO4)CC1)c1ccc(-c2ccc(C(F)(F)F)cc2)cc1,34%
21,O=C(NCCCCCN1CCC(c2c[nH]c3ccccc23)CC1)c1ccc(Cl)c(Cl)c1,10%
22,FC(F)(F)c1ccc2nccc(NN=CC=Cc3ccccc3)c2c1,9%
23,N#Cc1ccnc(-c2ccc(CNC3CCN(CC4Cn5c(=O)ccc6ccc(F)c4c65)CC3)cc2)c1 (stereo not given),41%
24,COc1cc2nc(NCc3ccc(S(N)(=O)=O)cc3)nc(Nc3ccc(Oc4ccccc4)cc3)c2cc1OC,100% (active)
25,Cc1nc(N)nc(N)c1OCc1cccc2c1ccc1ccccc12,16%

# Test: HepG2 cytotoxicity, primary screen, cytotoxicity control for P. falciparum antimalarial project, cell-based, ATP luminescence (AID 2303);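 also: 0% = DMSO wells and 100% = digitonin-killed cells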
# Details: HepG2 viability, 24-48 h, at 10 µM, hits give high values
row,Compound,inhibition
1,COc1cccc2c1CCN(CCN1CCC(NC(=O)c3ccc(-c4cccc(Cl)c4Cl)cc3)CC1)C2,47%
2,C=CCC1OC(=O)c2cc(OC)cc(OC)c21 (stereo not given),100% (active)
3,COCC(=O)Nc1nc2ccccc2[nH]1,-14%
4,COc1ccc(NC(=O)C2c3ccccc3C(=O)N(C3CCCC3)C2c2cccs2)cc1 (stereo not given),0%
5,CN1C[C@@H](c2ccccc2)c2cc(O)c(CN3CCCCC3)cc2C[C@H]1Cc1ccccc1,-6%
6,CO/C(=C\C=C\c1cc2cc(Cl)c(Cl)cc2[nH]1)C(=O)NC1CCN(CCNc2ccccc2)CC1,60% (active)
7,CC(C)(CC1CCCCC1)NC(=O)[C@H](CC1CCCCC1)Nc1ccc(C#N)c2ccccc12,14%
8,CC[C@H](NC(=O)c1ccc(NC(=O)OC(C)(C)C)cc1)C(=O)N[C@@H](CO)C(=O)NCCCCc1ccccc1,-6%
9,COc1ccccc1CNC(=O)c1ccc(N2CCN(c3ccncc3)CC2)cn1,16%
10,CCCCCCCCCc1c(C)[nH]c2ccccc2c1=O,-16%
11,NC(N)=NN=Cc1ccc2c(c1)Cc1ccccc1-2,72% (active)
12,CC(C)(C)c1ccc(C(=O)NC2CCC(CCN3CCc4ccc(S(C)(=O)=O)cc4CC3)CC2)cc1C(F)(F)F (stereo not given),54% (active)
13,O=C(Nc1ccc2c(c1)OCO2)c1cc(-c2cccnc2)cnc1NCc1ccc2c(c1)OCO2,2%
14,COc1ccc(Nc2ccnc3cc(-c4ccccn4)ccc23)cc1OC,14%
15,CC(C)Cn1c(Sc2ccc(C#N)c([N+](=O)[O-])c2)nnc1-c1cccs1,9%
16,Cc1cc(NC(=O)c2ccco2)ccc1OC1CCN(Cc2ccc(F)cc2)C1 (stereo not given),5%
17,Cn1cncc1CNCc1ccc(-c2cccc(-c3nc4ccccc4[nH]3)c2)cc1,19%
18,COc1cc(C(=O)N2CCOC(CCN3CCc4c(c5ccccc5n4C)C3)(c3ccc(Cl)c(Cl)c3)C2)cc(OC)c1OC (stereo not given),16%
19,CC(C)C[C@H](NC(=O)c1cc2ccccc2s1)C(=O)N[C@H]1CCN(Cc2ccc(I)c(OCCN3CCCC3)c2)C1,3%
20,O=C(Nc1cc(F)cc(F)c1)N1CCOC(CCN2CCC(c3ccccc3)CC2)(c2ccc(Cl)c(Cl)c2)C1 (stereo not given),31%

row,Compound,inhibition
1,COc1ccc(-c2nc3cccnc3n2CC(=O)Nc2cc(Cl)c(Cl)cc2Cl)c(OC)c1,99% (active)
2,CCCCn1c(C(C)Oc2ccc(Cl)cc2Cl)nc2cc(S(N)(=O)=O)ccc21 (stereo not given),24%
3,CC(C)N1CCN(c2ccc(OCCCN3CCN(c4cccc(Cl)c4Cl)CC3)c(C(F)(F)F)c2)CC1,79% (active)
4,COc1ccc(OC)c(Cc2cnc3nc(N)[nH]c(=O)c3c2C)c1,62% (active)
5,CCCCCCNC(=O)C1Cc2c([nH]c3ccc(C)cc23)C2(CCN(CCc3ccccc3)CC2)N1 (stereo not given),31%
6,COc1cccc(NC(=O)NC2CCN(c3ccnc(Nc4cc(OC)c(OC)c(OC)c4)n3)C2)c1 (stereo not given),8%
7,Fc1ccc2nc(-c3ccc(-c4ccc(CNCCc5ccncc5)cc4)s3)[nH]c2c1,34%
8,CC(C)C[C@@H](NC(=O)OC(C)(C)C)C(=O)Nc1ccc(Cc2ccc(NC(=O)[C@@H](CC(C)C)NC(=O)OC(C)(C)C)cc2)cc1,8%
9,COc1ccc(CNCCc2cccs2)cc1-c1ccc(S(=O)(=O)NCCN2CCCC2)s1,41%
10,O=c1c(NCCCN(Cc2ccc(F)cc2)c2ccccn2)c(NCc2cccnc2)c1=O,-2%
11,CC(C)CNCc1ccc(-c2ccc(CN(CCCN3CCN(C)CC3)C(=O)CCC3CCCC3)cc2)cc1,50% (active)
12,CC(=O)C1=NN(c2ccc(C)cc2)C(c2cccs2)N1c1ccccc1 (stereo not given),-4%
13,CCn1cc(-c2cc(C(=O)Nc3ccc(OC)cc3C)c3ccccc3n2)c(C)n1,-5%
14,O=C(c1ccc(-c2ccc(-c3nc4ccc(C(F)(F)F)cc4[nH]3)s2)cc1)N1CCCCC1CN1CCC(O)C1 (stereo not given),90% (active)
15,O=C(NCC1CCN(CCN2CCc3ccc4c(c3C2)OCO4)CC1)c1ccc(-c2ccc(C(F)(F)F)cc2)cc1,66% (active)
16,O=C(NCCCCCN1CCC(c2c[nH]c3ccccc23)CC1)c1ccc(Cl)c(Cl)c1,48%
17,FC(F)(F)c1ccc2nccc(NN=CC=Cc3ccccc3)c2c1,-4%
18,N#Cc1ccnc(-c2ccc(CNC3CCN(CC4Cn5c(=O)ccc6ccc(F)c4c65)CC3)cc2)c1 (stereo not given),24%
19,COc1cc2nc(NCc3ccc(S(N)(=O)=O)cc3)nc(Nc3ccc(Oc4ccccc4)cc3)c2cc1OC,14%
20,Cc1nc(N)nc(N)c1OCc1cccc2c1ccc1ccccc12,54% (active)
